Records with an inconclusive call do not appear. A call without a number means that no potency is given here. Calls of active or inactive are those of the source. Calls come from the whole dose curve; as a rule, active = well fitted curve in the direction sought with a large enough effect; inconclusive = small, poorly fitted or top-dose-only effect, or another doubt; inactive = no such curve, though single readings can be large; an effect the other way counts as inactive or inconclusive.
How the values were obtained:
[1] = qHTS of pediatric cancer cell lines to identify multiple opportunities for drug repurposing: Primary screen for Saos-2 cells (AID 1347097); note: nearly all actives have a fitted effect of over 40% in size; note: potency is the fitted concentration of half-maximal effect
Procedure, shortened: (§1)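 Quantitative HTS format: each compound titrated (MIPE 11 points from 0.78 nM, NPC 8 points from 0.59 nM) onto cells plated 5 hours earlier. After 48 h at 37 degrees C, CellTiter-Glo luminescence was recorded.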

[2] = qHTS of pediatric cancer cell lines to identify multiple opportunities for drug repurposing: Primary screen for SK-N-SH cells (AID 1347098); note: nearly all actives have a fitted effect of over 65% in size; note: potency is the fitted concentration of half-maximal effect
Procedure, shortened: (§2)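 Cells (500-1,000/well) rested 5 h, then received compounds for 48 h; metabolically active cells were measured by CellTiter-Glo luminescence. Final concentrations spanned up to 46 µM (MIPE, 11-point) or 0.59 nM-46 µM (NPC, 8-point) in primary screens, 11-point in follow-ups.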

[3] = qHTS of pediatric cancer cell lines to identify multiple opportunities for drug repurposing: Primary screen for NB1643 cells (AID 1347099); note: nearly all actives have a fitted effect of over 50% in size; note: potency is the fitted concentration of half-maximal effect
Procedure, shortened: as §1

[4] = qHTS of pediatric cancer cell lines to identify multiple opportunities for drug repurposing: Primary screen for BT-12 cells (AID 1347101); note: nearly all actives have a fitted effect of over 25% in size; note: potency is the fitted concentration of half-maximal effect
Procedure, shortened: as §2

[5] = qHTS of pediatric cancer cell lines to identify multiple opportunities for drug repurposing: Primary screen for Rh18 cells (AID 1347102); note: nearly all actives have a fitted effect of over 65% in size; note: potency is the fitted concentration of half-maximal effect
Procedure, shortened: (§3)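 Viability after 48 h compound treatment at 37C, 500-1,000 cells/well, read as ATP luminescence with CellTiter-Glo. Primary screens used 11-point (MIPE, 0.78 nM-46 µM) or 8-point (NPC, 0.59 nM-46 µM) final concentrations; follow-up screens used 11-point dilutions.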

[6] = qHTS of pediatric cancer cell lines to identify multiple opportunities for drug repurposing: Primary screen for OHS-50 cells (AID 1347103); note: nearly all actives have a fitted effect of over 40% in size; note: potency is the fitted concentration of half-maximal effect
Procedure, shortened: as §2

[7] = qHTS of pediatric cancer cell lines to identify multiple opportunities for drug repurposing: Primary screen for RD cells (AID 1347104); note: nearly all actives have a fitted effect of over 55% in size; note: potency is the fitted concentration of half-maximal effect
Procedure, shortened: as §1

[8] = qHTS of pediatric cancer cell lines to identify multiple opportunities for drug repurposing: Primary screen for MG 63 (6-TG R) cells (AID 1347105); note: nearly all actives have a fitted effect of over 50% in size
Procedure, shortened: as §1

[9] = qHTS of pediatric cancer cell lines to identify multiple opportunities for drug repurposing: Primary screen for control Hh wild type fibroblast cells (AID 1347106);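 note: series mostly up to about 46 µM; a drop in luminescence marks cytotoxicity and a rise apparent proliferation; nearly all actives have a fitted effect of over 55% in size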
Procedure, shortened: as §3

[10] = qHTS of pediatric cancer cell lines to identify multiple opportunities for drug repurposing: Primary screen for Rh30 cells (AID 1347107); note: series mostly up to about 46 µM; nearly all actives have a fitted effect of over 75% in size
Procedure, shortened: as §3

[11] = qHTS of pediatric cancer cell lines to identify multiple opportunities for drug repurposing: Primary screen for Rh41 cells (AID 1347108); note: nearly all actives have a fitted effect of over 70% in size; note: potency is the fitted concentration of half-maximal effect
Procedure, shortened: as §1

[12] = qHTS of pediatric cancer cell lines to identify multiple opportunities for drug repurposing: Confirmatory screen for NB1643 cells (AID 1347109); note: nearly all actives have a fitted effect of over 45% in size
Procedure, shortened: as §3

[13] = qHTS of pediatric cancer cell lines to identify multiple opportunities for drug repurposing: Confirmatory screen for SK-N-MC cells (AID 1347111);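 note: cells exposed to compound for 48 h before the readout; nearly all actives have a fitted effect of over 70% in size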; note: potency is the fitted concentration of half-maximal effect
Procedure, shortened: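 SK-N-MC cells at 500-1,000 cells/well in growth media were pre-incubated 5 h, then exposed to compounds at 11-point dilutions for 48 h at 37 degrees C, 5% CO2. Viability was read as CellTiter-Glo luminescence.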

[14] = qHTS of pediatric cancer cell lines to identify multiple opportunities for drug repurposing: Confirmatory screen for BT-12 cells (AID 1347112); note: nearly all actives have a fitted effect of over 55% in size
Procedure, shortened: as §3

[15] = qHTS of pediatric cancer cell lines to identify multiple opportunities for drug repurposing: Confirmatory screen for SJ-GBM2 cells (AID 1347116); note: nearly all actives have a fitted effect of over 60% in size
Procedure, shortened: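 Viability measured as metabolically active cells via CellTiter-Glo luminescence following 48 hours of compound exposure, 11-point dilutions in confirmatory testing. 500-1,000 cells/well plated 5 hours before dosing; controls were DMSO and 2.3 µM bortezomib.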

[16] = qHTS of pediatric cancer cell lines to identify multiple opportunities for drug repurposing: Confirmatory screen for BT-37 cells (AID 1347117); note: nearly all actives have a fitted effect of over 55% in size
Procedure, shortened: as §3

[17] = qHTS of pediatric cancer cell lines to identify multiple opportunities for drug repurposing: Confirmatory screen for MG 63 (6-TG R) cells (AID 1347119); note: nearly all actives have a fitted effect of over 55% in size
Procedure, shortened: as §3

[18] = qHTS of pediatric cancer cell lines to identify multiple opportunities for drug repurposing: Primary screen for LAN-5 cells (AID 1347100); note: potency is the fitted concentration of half-maximal effect
Procedure, shortened: as §3

[19] = qHTS of pediatric cancer cell lines to identify multiple opportunities for drug repurposing: Confirmatory screen for A673 cells (AID 1347110); note: nearly all actives have a fitted effect of over 65% in size; note: potency is the fitted concentration of half-maximal effect
Procedure, shortened: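 A673 cells at 500-1,000 cells/well were dosed 5 h after plating, in dilution series up to 46 uM final; primary runs used 8 or 11 points and confirmatory runs used 11 points. Viability was read by CellTiter-Glo luminescence after 48 h, against DMSO and 2.3 uM bortezomib controls.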

[20] = qHTS of pediatric cancer cell lines to identify multiple opportunities for drug repurposing: Confirmatory screen for TC32 cells (AID 1347118); note: potency is the fitted concentration of half-maximal effect; nearly all actives have a fitted effect of over 65% in size
Procedure, shortened: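 Luminescent ATP read-out (CellTiter-Glo) of metabolically active TC32 cells after 48 h exposure. Concentration-response curves came from 11-point (MIPE, 0.78 nM–46 µM) or 8-point (NPC, 0.59 nM–46 µM) primary titrations; follow-up used 11 points.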

Row | SMILES | Potency [1] | Potency [2] | Potency [3] | Potency [4] | Potency [5] | Potency [6] | Potency [7] | Potency [8] | Potency [9] | Potency [10] | Potency [11] | Potency [12] | Potency [13] | Potency [14] | Potency [15] | Potency [16] | Potency [17] | Potency [18] | Potency [19] | Potency [20]
1 | ClC1=C(Cl)C2(Cl)C(CBr)CC1(Cl)C2(Cl)Cl (stereo unspecified) | inactive | inactive | inactive | inactive | inactive | inactive | inactive | inactive | inactive | inactive | inactive | inactive | 10.4 µM (active) | inactive | inactive | inactive | inactive | – | – | –
2 | C[C@]12CC[C@H](O)CC1=CC[C@@H]1[C@@H]2CC[C@]2(C)C(=O)CC[C@@H]12 | inactive | inactive | inactive | inactive | inactive | – | inactive | inactive | inactive | inactive | inactive | – | – | – | – | – | – | – | – | –
3 | COc1cc(C[C@@H](C)N)c(OC)cc1Br | inactive | inactive | inactive | inactive | inactive | – | – | inactive | inactive | inactive | inactive | – | – | – | – | – | – | inactive | – | –
4 | COc1cc(C[C@@H](C)N)c(OC)cc1C | inactive | inactive | inactive | – | inactive | – | inactive | inactive | inactive | inactive | inactive | – | – | – | – | – | – | inactive | – | –
5 | C#C[C@]1(O)C=C[C@H]2[C@@H]3CCC4=CC(=O)CC[C@@H]4[C@H]3CC[C@@]21CC | inactive | inactive | inactive | inactive | inactive | – | inactive | inactive | inactive | inactive | inactive | – | – | – | – | – | – | – | – | –
6 | CCc1ccc(C2CCNCC2)cc1 | inactive | inactive | inactive | inactive | inactive | – | inactive | inactive | inactive | inactive | inactive | inactive | inactive | inactive | – | inactive | inactive | inactive | inactive | –
7 | CC(C)(C)OC(=O)c1ncn2c1[C@@H]1CCCN1C(=O)c1c(Br)cccc1-2 | inactive | inactive | inactive | inactive | inactive | inactive | inactive | inactive | inactive | inactive | inactive | – | – | – | – | – | – | – | – | –
8 | CC(C)NCC(O)c1ccc(N)c(C#N)c1 (stereo unspecified) | inactive | inactive | inactive | inactive | inactive | inactive | inactive | inactive | inactive | inactive | – | – | – | – | – | – | – | inactive | – | –
9 | CCOP(=S)(OCC)O/N=C(\C#N)c1ccccc1 | inactive | inactive | inactive | inactive | inactive | inactive | inactive | inactive | inactive | inactive | – | – | – | – | – | – | – | inactive | – | –
10 | CCOC(=O)C1(c2ccccc2)CCN(CCc2ccc(N)cc2)CC1 | inactive | inactive | inactive | inactive | inactive | inactive | inactive | inactive | inactive | inactive | inactive | – | – | – | – | – | – | – | – | –
11 | NCc1cccnc1 | inactive | inactive | inactive | inactive | inactive | inactive | inactive | inactive | inactive | inactive | inactive | – | – | – | – | – | – | inactive | – | –
12 | COc1ccc(OC)c(CC(C)N)c1 (stereo unspecified) | inactive | inactive | inactive | inactive | inactive | inactive | inactive | inactive | inactive | inactive | inactive | – | – | – | – | – | – | inactive | – | –
13 | CCN(CC)Cc1nccn1-c1ccc([N+](=O)[O-])cc1C(=O)c1ccccc1Cl | inactive | inactive | inactive | inactive | inactive | – | inactive | inactive | inactive | inactive | inactive | – | – | – | – | – | – | inactive | – | –
14 | CC(Cc1ccc2c(c1)OCO2)NO (stereo unspecified) | inactive | inactive | inactive | inactive | inactive | inactive | inactive | inactive | inactive | inactive | inactive | – | – | – | – | – | – | inactive | – | –
15 | COc1ccc2c3c1O[C@H]1[C@@H](O)C=C[C@H]4[C@@H](C2)N(C)CC[C@@]341 | 37.8 µM (active) | 17.4 µM (active) | 23.8 µM (active) | – | – | 44 µM (active) | 47.6 µM (active) | – | inactive | inactive | – | – | – | – | – | – | – | – | – | –
16 | CCCC(C)C1(CC)C(=O)N=C(S)NC1=O (stereo unspecified) | inactive | inactive | inactive | inactive | inactive | inactive | inactive | inactive | inactive | inactive | inactive | – | – | – | – | – | – | inactive | – | –
17 | COc1ccc2c(C(=O)c3ccc(Cl)cc3)c(C)n(CC(=O)O)c2c1 | inactive | inactive | inactive | inactive | inactive | inactive | inactive | – | inactive | inactive | – | inactive | 10.4 µM (active) | inactive | inactive | inactive | inactive | – | 7.37 µM (active) | 16.5 µM (active)
18 | CCCOC(=O)Cc1ccc(OCC(=O)N(CC)CC)c(OC)c1 | inactive | inactive | inactive | inactive | inactive | inactive | inactive | inactive | inactive | inactive | inactive | – | – | – | – | – | – | inactive | – | –
19 | COc1ccc2[nH]cc(CCN(C(C)C)C(C)C)c2c1 | inactive | 36.1 µM (active) | inactive | inactive | inactive | – | inactive | inactive | inactive | inactive | – | – | – | – | – | – | – | inactive | – | –
20 | CCC(OC(C)=O)C(CC(C)NC)(c1ccccc1)c1ccccc1 (stereo unspecified) | 43.7 µM (active) | – | – | 35.9 µM (active) | 39 µM (active) | 28.5 µM (active) | 27.6 µM (active) | – | inactive | – | 31 µM (active) | – | – | – | – | – | – | 43.7 µM (active) | – | –

From PubChem BioAssay (NCATS)
